hgDAF-12 ag: H. glycines DAF-12 receptor agonists, primary screen, cell-based, luminescence, HEK293, GAL4 fusion, UAS-luciferase; Nuclear hormone receptor DAF-12 (Heterodera glycines), GAL4 fusion; actives 1.8% (n = 370,000); activation, % at 6.8 µM; HEK293 GAL4-hgDAF12 UAS-luciferase reporter, agonist luminescence; normalized to butyrate control;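 active means activation above a cutoff set at the mean of all screened compounds plus 3 SD, cut at about 10% in these data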
DAX1 inh-1: DAX1 (NR0B1) inhibitors, primary screen, cell-based, HEK293, Gal4-DAX1, luciferase luminescence; inhibition, % at 6.75 µM; AID 504766, 2011; actives 0.99% (n = 340,000); HEK293 Gal4-DAX1 luciferase reporter;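 active means inhibition above the mean over all tested compounds plus 3 SD, cut at about 4.2% in these data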;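 further: inhibition shows as a rise in luminescence from relieved DAX1 repression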
Target sequence (P51843 207-470 limits assumed): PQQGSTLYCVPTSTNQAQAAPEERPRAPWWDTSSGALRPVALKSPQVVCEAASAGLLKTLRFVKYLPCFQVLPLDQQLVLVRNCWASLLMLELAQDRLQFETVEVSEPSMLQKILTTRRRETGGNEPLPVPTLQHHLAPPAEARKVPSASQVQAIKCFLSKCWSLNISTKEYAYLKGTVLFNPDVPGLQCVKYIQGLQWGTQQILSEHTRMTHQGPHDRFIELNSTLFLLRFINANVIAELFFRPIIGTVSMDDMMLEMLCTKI
hcDAF12 agonist: H. contortus DAF-12 nuclear receptor activators, primary screen, cell-based, luminescence, HEK293, lit1-tk-luc reporter. actives 1.4% (n = 370,000). AID 652067, 2013. HEK293 hcDAF-12 lit1-tk-luc reporter; 0% DMSO, 100% Δ7-dafachronic acid. activation, % at 6.8 µM;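 active means activation above the mean of all tested compounds plus 3 SD, cut at about 5.5% in these data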
ssDAF12 agonist: S. stercoralis DAF-12 nuclear receptor activators, primary screen, cell-based, luminescence, HEK293, GRIP1 co-expression, lit1-tk-luc. AID 652126, 2013. activation, % at 6.8 µM. HEK293 ssDAF-12/GRIP1 lit1-tk-luc reporter; % of 3 µM dafachronic acid response. Nuclear hormone receptor DAF-12 (Strongyloides stercoralis). actives 1% (n = 370,000);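 active means activation above the mean over all tested compounds plus 3 SD, cut at about 0.9% in these data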
DAX1 inh-2: DAX1 (NR0B1) inhibitors on StAR promoter, primary screen, cell-based, luminescence, SF-1 (NR5A1), full-length DAX-1; inhibition, % at 6.8 µM; HEK293T StAR-luciferase reporter, SF-1/DAX-1 repression relief; AID 652010, 2013; actives 1.1% (n = 370,000);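 active means inhibition above the mean over all tested compounds plus 3 SD, cut at about 3.6% in these data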;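 further: higher inhibition means more luminescence from relief of DAX-1 repression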
Numbers stand for hits; . = inactive; / = not tested or not shown; ! = not confirmed by another sample. Most compounds without a hit are left out; they make up all but 4.1% or so of the library.

SMILES | hgDAF-12 ag | DAX1 inh-1 | hcDAF12 agonist | ssDAF12 agonist | DAX1 inh-2
O=C(NCC1CCCCC1)c1ccc(F)cc1Cl | . | 7.4 | . | . | .
COc1ccc2cc(C3(C)NC(=O)N(CC(=O)N4CCCCC4)C3=O)ccc2c1 (stereo unspecified) | . | . | . | . | 4.1
O=C(COC(=O)COc1ccccc1[N+](=O)[O-])Nc1ccc2c(c1)OCO2 | . | . | . | . | .
CCOC(=O)CC[C@@]1(C(=O)OCC)C[C@@H](CC(=O)N2CCOCC2)C(=O)N2CCCC=C21 | . | / | . | . | .
O=C(CN1CCCc2ccccc21)NCc1ccccc1F | . | / | . | . | .
Brc1ccc(Cn2nnc(-c3ccc(N4CCOCC4)cc3)n2)cc1 | . | / | . | . | .
NC1=NC(=O)/C(=C\c2cccnc2)S1 | 12 | . | . | . | .
O=c1[nH]c(CSc2ccccn2)nc2c1oc1ccccc12 | 12.3 | . | . | . | 4.4
COCCn1c(=NC(=O)c2ccc(S(=O)(=O)N3CCCc4ccccc43)cc2)sc2cc(S(C)(=O)=O)ccc21 | . | 4.7 | . | . | .
O=C(/C=C/c1ccco1)NC(=S)Nc1ccccn1 | . | 5.9 | . | . | .
CCCCNC(=O)c1cc2c(-c3ccc(Cl)cc3)nn(C)c2s1 | . | . | 5.9 | . | .
CC1(C)Cc2nc3[nH]c(=S)[nH]c(=O)c3cc2CO1 | . | 4.8 | . | . | .
CCCC1CCC2(CCCN2CCOC(=S)Nc2cccc(Cl)c2)CC1 (stereo unspecified) | . | / | . | . | /
C[C@H]1[C@@H](N(C)CC2CCCCC2)CC[C@@]23CCCN2C(=O)CCC[C@@H]13 | . | / | . | . | /
COc1cc(/C=C2/SC(=S)NC2=O)ccc1OS(=O)(=O)c1ccc(C)cc1 | / | . | / | / | /
Nc1[nH]c(C(=O)c2ccccc2)c(-c2ccccc2[N+](=O)[O-])c1C(=O)NCCc1c[nH]c2ccccc12 | . | / | . | . | .
C[C@@H](C(=O)NCC1CCCO1)N1C(=O)N2CCc3c([nH]c4ccccc34)[C@@]2(C)C1=O (stereo partly specified) | . | . | . | . | .
Cc1ccc(CNC(=O)c2cc3c(-c4ccc(Cl)cc4)nn(C)c3s2)o1 | . | . | . | 1.6 | .
O=C(Cn1c(=O)c2cccn2c2cccnc21)NCCCN1CCN(c2ccc(Cl)cc2)CC1 | . | / | . | . | /
N#Cc1ccsc1NC(=O)COC(=O)c1cc(Br)ccc1O | . | 6.0 | . | . | .
COC(=O)c1cc(-c2ccc(-c3ccccc3)c(F)c2)c(=O)n2c1CCC2 | . | / | . | . | .
Clc1cc(Cl)c2nc(N3CCCC3)sc2c1 | 11 | . | . | . | .
CCCCCCCCN1CCS(=O)(=O)N(Cc2ccc(C)cc2)C(C(=O)OC)C1 (stereo unspecified) | . | / | . | . | .
COc1ccccc1N1CCN(S(=O)(=O)c2cc(C(F)(F)F)cc(C(F)(F)F)c2)CC1 | . | 7.7 | . | . | .
CC(=O)Nc1ccc(NC(=O)CSc2nc3ccccc3o2)cc1 | . | . | . | . | .
SMILES | hgDAF-12 ag | DAX1 inh-1 | hcDAF12 agonist | ssDAF12 agonist | DAX1 inh-2
CCC(=O)N(c1ccccc1)C1CCN(C(=O)C(Cc2ccccc2)NC(C)=O)CC1 (stereo unspecified) | . | / | . | . | .
O=C(/C=C/c1nc2ccccc2s1)N1CCCCCC1 | 11 | . | . | . | .
COC(=O)C[C@H]1CC[C@@H]2[C@H](COc3ccc(NC(=O)c4cccc(Cl)c4)cc3C(=O)N2C)O1 | . | / | . | . | .
C[C@H]1CN([C@@H](C)CO)C(=O)CCCn2nncc2CO[C@H]1CN(C)S(=O)(=O)c1ccc(C#N)cc1 | . | . | . | . | .
CCCC1CCC2(CC1)CCC2OC(=S)Nc1cccc(I)c1 (stereo unspecified) | . | / | . | . | /
COc1ccc(-c2nc3ccccc3n2OCC(=O)O)cc1 | 11 | . | . | . | .
CCN(CC)CCCNc1nc(-c2ccccc2)nc2ccccc12 | . | . | . | . | .
COCCCNC(=O)c1ccc(CN2CCc3ccccc3C2)cc1 | . | 20.8 | . | . | .
COc1ccc(N2CCN(c3cnc4ccccc4n3)CC2)cc1 | 11.1 | . | . | . | .
Cc1ccc(-n2c(SCC(=O)Nc3ccc(Oc4ccccc4)cc3)nnc2-c2ccco2)cc1 | . | / | . | . | .
O=C(NCCCCNC(=O)c1ccccc1Cl)c1ccccc1Cl | . | . | . | . | .
CC(C)C[C@@H]1COc2cccc(F)c2S(=O)(=O)N1C | . | / | . | . | .
COc1cccc(N2CCN(CC(=O)NCc3ccccc3C)CC2)c1 | . | / | . | . | .
CNC(=O)c1ncnnc1N(C)C(=O)NCc1ccccc1 | . | 9.6 | . | . | .
Cn1c(Cc2cccs2)nnc1SCC(=O)Nc1ccc2cn[nH]c2c1 | . | / | . | . | .
O=C(CSc1nnc(-c2cccnc2)n1C1CCCCC1)N1CCCC1 | . | / | . | . | .
COC(=O)c1cn[nH]c1NC(=S)Nc1ccc(Cl)c(Cl)c1 | . | . | . | . | .
Cc1cccc(NC(=S)NCCc2ccccc2)c1C | . | . | . | . | .
Clc1ccc(OCc2nnc(-c3ccccc3Br)o2)cc1 | . | . | . | 2.1 | .
Cc1cccnc1NC(=S)NCCc1ccccc1 | 12 | . | . | . | .
O=C(/C=C/c1ccc(Br)cc1)N1CCN(c2cccc(C(F)(F)F)c2)CC1 | . | . | 6.4 | . | .
Cc1c2ccncc2cc2c1[nH]c1ccccc12 | 11 | . | . | . | .
Cc1ccc(CONC(=O)c2cccc([N+](=O)[O-])c2)cc1 | . | 4.7 | . | . | .
CCCCNc1c(-c2ccc(-c3cccc(Cl)c3)cc2)nc2ccccn12 | 11.0! | . | . | . | .
COCCCNC(=O)c1cc2c(-c3ccc(Cl)cc3)nn(C)c2s1 | . | . | . | . | .
CCn1cnc2cc(NC(=O)c3cccs3)ccc21 | . | . | . | . | 3.9
c1ccc(-c2nc3c4ccccc4ccn3c2CC2CCCCC2)cc1 | . | / | 5.6 | . | .
COc1ccccc1OCC(=O)Nc1ccccn1 | 13 | . | . | . | .
NC1=NC(=O)C(=Cc2ccccc2)S1 | . | . | . | . | .
COc1ccc2c(c1OC)C(=O)N(c1ccccn1)C2 | 12.8 | . | 5.8 | 1.3 | .

Source: PubChem BioAssay
